Results as given in PubChem BioAssay AID504332 (National Center for Advancing Translational Sciences (NCATS), 2011).
Several values for one entry are separate records, joined by “and”; a condition that tells them apart may be missing. Equal entries are not always repeated. The whole screen tested about 350,000 compounds, of which about 31,000 (8.9%) were called active. Roughly 15% stayed inconclusive and do not appear here. Calls come from the whole dose curve; as a rule, active = well fitted inhibition curve with a large enough effect; inconclusive = small, poorly fitted or top-dose-only effect; inactive = no such curve, though single readings can be large or run the other way. What follows is part of a selection rich in actives, with near analogues and random picks from the rest. Where a structure was tested more than once in an assay, its records may differ in their call.

molecular target: Histone-lysine N-methyltransferase EHMT2 (Homo sapiens) (UniProt Q96KQ7); assay: qHTS Assay for Inhibitors of Histone Lysine Methyltransferase G9a; details: G9a H3K9 monomethylation, AlphaScreen, 2 h; series mostly up to 59 µM; activity, negative = inhibition: at the top concentration; note: nearly all actives have a fitted effect of over 75% in size
Sequence (Q96KQ7 913-1193 limits assumed): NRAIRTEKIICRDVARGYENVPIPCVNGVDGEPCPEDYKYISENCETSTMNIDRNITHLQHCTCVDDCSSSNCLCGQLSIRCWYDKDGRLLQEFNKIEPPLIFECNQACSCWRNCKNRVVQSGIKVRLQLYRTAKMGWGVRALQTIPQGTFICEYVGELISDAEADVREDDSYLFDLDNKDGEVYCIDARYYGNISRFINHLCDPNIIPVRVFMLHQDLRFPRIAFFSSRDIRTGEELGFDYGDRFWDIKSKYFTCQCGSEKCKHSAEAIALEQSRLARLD
Outline: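 AlphaScreen detection with an anti-monomethyl H3K9 antibody quantified product after a 2 h room-temperature reaction containing 500 nM biotinylated H3K9 peptide, 20 µM SAM and 20 nM enzyme, which had been preincubated 15 min with compound.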
% is set by controls: 0 for no effect and ±100 for the full control effect; potency is the fitted concentration of half-maximal effect.

activity, negative = inhibition, inactive:
CCOc1ccc(NC(=O)CSc2c3c(nc4ccccc24)CCCC3)cc1 7.49%, Cc1cccc(N(C)C(=O)CS(=O)(=O)c2cccc3nsnc23)c1 9.05%, CC(=O)NC1(c2cccc(F)c2)CCN(CC(=O)NC(C)C)CC1 -5.2% [at 12.7 µM], COc1cccc(NC(=O)C2C(c3ccccc3)C2(Cl)Cl)c1 (stereo not given) 0.796% [at 0.501 µM], O=C(Cc1ccc(Cl)cc1)Nc1ccc2nn(-c3ccc(Cl)cc3)nc2c1 -2.72%, COc1ccccc1C(CNC(=O)c1cccc(NS(=O)(=O)c2ccc(Br)cc2)c1)N(C)C (stereo not given) -36.2% [at 102 µM], O=C(NCCc1ccc(Cl)cc1)c1ccc2nc(CCc3ccccc3)oc2c1 -0.672%, COc1ccc(S(=O)(=O)NC(C)C(=O)N2CCCCCC2)cc1 (stereo not given) 14.2% [at 102 µM], CCC1Oc2ccc(Cl)cc2N(CC(=O)O)C1=O (stereo not given) -29.8% [at 102 µM], Cn1nnnc1SCC(=O)NNC(=O)c1ccc(Br)cc1 1.14% [at 102 µM], c1cnc(Nc2nc(-c3ccc4ccccc4c3)cs2)nc1 27.1% [at 12.7 µM], O=C(Nc1nc(-c2ccc(-c3ccccc3)cc2)cs1)c1cnccn1 23.9%, CCn1c(=O)cc(OCC(=O)Nc2cc(Cl)c(OC)cc2OC)c2ccccc21 -14.6%, COc1ccc(NC(=O)CSc2nc3ccccc3c(=O)n2C)cc1 7.85% [at 0.501 µM], CCN(CCCNC(=O)Cn1ncc2c3ccccc3n(C)c2c1=O)Cc1ccccc1 1.37%, O=C(NCCSc1ccccc1)c1ccco1 16.8% [at 102 µM], CS(=O)(=O)c1ccc2nc(NC(=O)c3ccc(N4CCCC4=O)cc3)sc2c1 7.63% [at 102 µM], Cc1cccc(C)c1NC(=O)CN(C)C(=O)CCC(=O)c1ccccc1 11.7% [at 2.33 µM], COc1ccc(-n2c(SCC(=O)NCc3cccs3)nnc2-c2ccoc2C)cc1 -7.6% [at 12.7 µM], CCOC(=O)C1=C(c2ccccc2)NC(=S)NC1c1ccc(Cl)cc1 (stereo not given) -11.4% [at 12.7 µM], CCCn1c(N)c(N(CCOC)C(=O)C2CCCC2)c(=O)[nH]c1=O 15% [at 2.33 µM], COc1ccc(OCC(=O)Nc2cccc(C(=O)OCc3cc(=O)n4nc(C)sc4n3)c2)cc1 24.7%, O=C(C[n+]1ccccc1)N/N=C/c1ccc(O)cc1 -14.7% [at 102 µM], CCC1(C)NC(=O)N(CC(=O)N2CCN(c3cccc(Cl)c3)CC2)C1=O (stereo not given) 17.9% [at 2.33 µM], C=CCn1c(SCC(=O)/C(C#N)=C(\C)N)nc2sc(C)c(C)c2c1=O 10.1%, COc1ccc(Cn2c(=S)[nH]c3cc(C(=O)N4CCCCC4)ccc3c2=O)cc1 22.6% [at 102 µM], CC(Sc1nnc(C2CC2)n1C1CC1)C(=O)Nc1ccc(C(N)=O)cc1 (stereo not given) -5.65% [at 2.33 µM], COCCN(Cc1ccccc1)C(=O)Cc1ccc(S(=O)(=O)N2CCOCC2)s1 -3.78% [at 12.7 µM], O=C(Nc1c(-c2ccc(F)cc2)nc2ccccn12)c1cccc(F)c1 2.37%, C=CCOc1ccc(C(=O)Nc2ccccc2C(=O)N2CCCC2)cc1 0.754% [at 102 µM], CC(OC(=O)/C=C/c1ccccc1)C(=O)NC1CCCCC1C (stereo not given) 27.1% [at 12.7 µM], COc1ccc([C@H]2CC(=O)C=C(c3ccc(C)cc3)C2)cc1 -2.52% [at 0.501 µM], O=C1CCc2cc(S(=O)(=O)Nc3ccc(C(F)(F)F)cc3)cc3c2N1CC3 -22.3% [at 0.501 µM], Cc1ccccc1OCC(=O)Nc1c(C(=O)Nc2ccccc2F)oc2ccccc12 40.1%, CCOC(=O)c1ccccc1NC(=O)CSc1nc2ccccc2c(=O)[nH]1 0.864% [at 102 µM], O=C(Nc1ccccc1)c1cc2ccccc2[nH]1 9.33%, CC(=O)Nc1cccc(-c2csc(Nc3cccc(C)n3)n2)c1 -3.54% [at 0.0925 µM], COc1ccccc1NS(=O)(=O)c1ccc(C)c(C(=O)NCC(c2ccco2)N(C)C)c1 (stereo not given) 22.9% [at 0.501 µM], CC1CCN(C(=O)C2CCN(S(=O)(=O)N3CCC4(CC3)OCCO4)CC2)CC1 -9.21% [at 102 µM], Cc1ccccc1-c1nc(CS(=O)(=O)CC(=O)Nc2cc(Cl)cc(Cl)c2)c(C)o1 -2.38%, O=S(=O)(c1ccc(Cl)cc1)c1nc(-c2ccco2)oc1N1CCCCC1 32.5% [at 12.7 µM], Clc1cccc(-n2ncc3c(NCCc4ccccc4)ncnc32)c1 27%, O=C(Nc1cccc(F)c1)NC1CCCCCCC1 76% [at 102 µM], O=C(NCc1ccccc1)C(c1ccco1)N(C(=O)c1csnn1)c1ccccc1F (stereo not given) 1.04% [at 102 µM], CCOC(=O)c1sc(NC(=O)CSc2nnc(-c3ccco3)o2)c(C(=O)OCC)c1C -13.7%

Potency, inactive:
Cc1cc(NC(=O)c2cccc(Cl)c2)ccc1-c1cc2ccccc2oc1=O

Potency, active:
O=C(/C=C/Nc1ccc(S(=O)(=O)Nc2cnc3ccccc3n2)cc1)c1cccnc1 70.8 µM, Cc1nc2sc(C(c3ccco3)N3CCOCC3)c(O)n2n1 (stereo not given) 11.2 µM, O=C(NNS(=O)(=O)c1ccc(F)cc1)c1cnccn1 10 µM, CCOc1ccc(NC(=O)CSc2nc3c(c(=O)n2-c2ccccc2OC)SCC3)cc1 31.6 µM, CCCN(CCC)CCNC(=O)c1ccc2c(c1)NC(=O)C(CS(=O)(=O)Cc1cccc(Br)c1)N2 (stereo not given) 25.1 µM, O=C(Nc1ccc(Cl)cn1)Nc1cccs1 56.2 µM, Cc1nnc(NC(=O)c2ccc3nccnc3c2)s1 50.1 µM, CCOC(=O)c1c(-c2ccc(C)cc2)csc1/N=C(\C)C1=C(O)c2ccccc2C1=O 28.2 µM, CCOC(CNC(=O)C(=O)NCC(c1ccco1)N1CCN(c2ccc(OC)cc2)CC1)OCC (stereo not given) 79.4 µM, CCOC(=O)N1CCN(Cc2nc3ccc([N+](=O)[O-])cc3c(=O)n2-c2cccc(OC)c2)CC1 39.8 µM, Cc1ccc(N2C(=O)c3ccccc3C2(O)c2ncc[nH]2)cc1 (stereo not given) 7.08 µM, Cc1cccc(-n2ccnc2SCC(=O)Nc2cc(C(F)(F)F)ccc2Cl)c1 14.1 µM, COC(=O)c1ccc(C(=O)OC)c(NC(=S)N2CCN(c3ccc(F)cc3)CC2)c1 44.7 µM

Potency, inactive and 79.4 µM (active):
CCOC(=O)C1CCN(S(=O)(=O)c2ccc3c(c2)N(C)C(=O)CC(=O)N3C)CC1
